Results filed as inconclusive are left out. Active and inactive are the calls of the source. Unless noted, calls follow the shape of the dose curve; as a rule, active = well fitted curve in the direction sought with a large enough effect; inconclusive = small, poorly fitted or top-dose-only effect, or another doubt; inactive = no such curve, though single readings can be large; an effect the other way counts as inactive or inconclusive.
Assays:
[1] = AP1 Signaling Pathway (AID 357; active = well fitted curve in either direction with a large enough effect, not every such curve was filed as active; also: % is scaled to controls: 0 for no effect and ±100 for the full control effect); settings: ME-180 AP-1-bla reporter, EGF-induced, beta-lactamase ratio, 5 h; at 38 µM (top of the series)
In short: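 ME-180 cells with beta-lactamase reporter under AP-1 response element, stimulated with EC50 EGF; compounds tested in titration series, 5 h at 37 °C. CCF4 substrate added 2.5 h at room temperature; 460/530 nm emission ratio gave %activity and AC50.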

[2] = target: Cytochrome P450 1A2 (Homo sapiens) (UniProt P05177); assay: p450-cyp1a2 (AID 410; calls by dose curve;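 also: -100% = full effect of reference inhibitor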)
Chain of Cytochrome P450 1A2 (Homo sapiens) (P05177 whole entry, looked up): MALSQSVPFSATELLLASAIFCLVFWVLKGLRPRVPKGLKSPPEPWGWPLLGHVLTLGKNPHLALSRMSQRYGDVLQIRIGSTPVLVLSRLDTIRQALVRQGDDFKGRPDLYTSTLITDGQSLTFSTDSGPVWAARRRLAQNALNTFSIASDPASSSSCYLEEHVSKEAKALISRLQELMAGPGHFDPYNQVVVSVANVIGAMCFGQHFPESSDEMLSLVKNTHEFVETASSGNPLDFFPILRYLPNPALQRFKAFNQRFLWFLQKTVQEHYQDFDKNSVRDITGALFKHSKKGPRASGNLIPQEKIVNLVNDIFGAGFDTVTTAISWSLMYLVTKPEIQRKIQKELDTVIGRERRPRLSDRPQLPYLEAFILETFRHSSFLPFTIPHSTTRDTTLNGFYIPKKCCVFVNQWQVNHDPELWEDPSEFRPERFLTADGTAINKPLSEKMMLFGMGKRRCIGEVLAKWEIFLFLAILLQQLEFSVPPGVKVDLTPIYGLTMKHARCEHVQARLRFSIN
In short: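 Luminescent readout of luciferin formed from Luciferin-ME by human CYP1A2; data normalized against complete inhibition by 57 uM furafylline. Enzyme 20nM, substrate 100uM at Km, 100mM KPO4 buffer, 60 min reaction at room temperature.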

[3] = NFAT Signaling Pathway (AID 444; active = well fitted curve in either direction with a large enough effect, not every such curve was filed as active;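 also: carbachol stimulus at about its EC50 of 1 µM final; % is scaled to controls: 0 for no effect and ±100 for the full control effect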); settings: Jurkat NFAT-bla M1, carbachol, beta-lactamase ratio, 5 h; at 38 µM (top of the series)
In short: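 Read-out: CCF4 FRET ratio (460 nm/530 nm) after 1 h RT dye loading, used for %activity and AC50 from titration series. Cells: Jurkat NFAT-β-lactamase/M1 line, treated with compound plus 1 uM carbachol for 5 h, 37 °C.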

[4] = target: Glucocorticoid receptor (Homo sapiens) (UniProt P04150); assay: GR-GFP Redistribution (AID 450;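 active = compounds whose dose series gives a full or clear partial fitted curve of increased nuclear translocation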; also: potency is read from the fitted curve at half-maximal effect); settings: U2OS GR-GFP nuclear translocation, laser cytometry, 2 h
Chain of Glucocorticoid receptor (Homo sapiens) (P04150 whole entry, looked up): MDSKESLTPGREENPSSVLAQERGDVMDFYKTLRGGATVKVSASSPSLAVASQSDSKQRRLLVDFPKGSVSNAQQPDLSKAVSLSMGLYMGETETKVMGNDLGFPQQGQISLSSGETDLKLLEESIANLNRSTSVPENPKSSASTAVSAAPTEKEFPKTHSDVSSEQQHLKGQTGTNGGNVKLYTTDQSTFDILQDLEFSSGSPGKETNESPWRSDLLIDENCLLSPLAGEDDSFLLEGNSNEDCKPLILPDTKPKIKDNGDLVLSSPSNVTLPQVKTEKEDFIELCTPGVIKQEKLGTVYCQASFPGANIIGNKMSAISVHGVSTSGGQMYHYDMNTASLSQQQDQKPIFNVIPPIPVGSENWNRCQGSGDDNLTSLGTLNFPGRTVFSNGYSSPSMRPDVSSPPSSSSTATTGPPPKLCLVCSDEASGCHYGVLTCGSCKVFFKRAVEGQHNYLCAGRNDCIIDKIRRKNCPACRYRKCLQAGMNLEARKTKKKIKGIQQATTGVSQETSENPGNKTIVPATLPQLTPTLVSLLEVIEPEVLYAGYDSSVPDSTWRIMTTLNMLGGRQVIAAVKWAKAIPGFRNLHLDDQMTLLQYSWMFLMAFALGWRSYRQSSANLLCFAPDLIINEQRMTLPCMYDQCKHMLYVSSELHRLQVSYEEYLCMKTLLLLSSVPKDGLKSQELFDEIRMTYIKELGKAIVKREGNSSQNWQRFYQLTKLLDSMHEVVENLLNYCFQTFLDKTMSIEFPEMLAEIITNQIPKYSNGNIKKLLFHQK

[5] = target: Mitogen-activated protein kinase 10 (Mus musculus) (UniProt Q61831); assay: JNK3 AlphaScreen Assay (AID 530; active = well fitted curve in either direction with a large enough effect, not every such curve was filed as active;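 also: kinase came from lysate of stimulated human HepG2 cells; signal reports phosphorylation of biotinylated GST-cJun 1-79 at Ser73 with 10 µM ATP; % is scaled to controls: 0 for no effect and ±100 for the full control effect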)
In short: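 Compound titrations were preincubated 15 minutes at room temperature with substrate, antibody and pre-activated JNK3-containing HepG2 lysate. Reactions were started with 10 uM ATP and stopped with EDTA-containing bead buffer for AlphaScreen detection.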

[6] = target: 3',5'-cyclic-AMP phosphodiesterase 4B (Homo sapiens) (UniProt Q07343); assay: qHTS Assay for Inhibitors of PDE-IV (AID 607; active = well fitted activation curve with a large enough effect in the main read-out, with a control signal flat, not every such curve was filed as active; also: % of control where 0% means no effect)
In short: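 The readout is membrane depolarisation from a cAMP-sensing CNG channel, detected with a potential dye at ex 535/em 590. Cells were HEK293-derived (endogenous PDE-IV) at 1000 cells/well, titrated up to 22.9 uM final.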

[7] = target: Guanine nucleotide-binding protein G(i) subunit alpha-1 (Homo sapiens) (UniProt P63096); assay: qHTS Assay for Inhibitors of RGS12 GoLoco Motif Activity (Green Fluorophore) (AID 879);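 also: 0% = labeled peptide with Gαi1 and full inhibition = labeled peptide alone without protein; negative values mean loss of peptide binding seen as reduced polarization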
Chain of Guanine nucleotide-binding protein G(i) subunit alpha-1 (Homo sapiens) (P63096 whole entry, looked up): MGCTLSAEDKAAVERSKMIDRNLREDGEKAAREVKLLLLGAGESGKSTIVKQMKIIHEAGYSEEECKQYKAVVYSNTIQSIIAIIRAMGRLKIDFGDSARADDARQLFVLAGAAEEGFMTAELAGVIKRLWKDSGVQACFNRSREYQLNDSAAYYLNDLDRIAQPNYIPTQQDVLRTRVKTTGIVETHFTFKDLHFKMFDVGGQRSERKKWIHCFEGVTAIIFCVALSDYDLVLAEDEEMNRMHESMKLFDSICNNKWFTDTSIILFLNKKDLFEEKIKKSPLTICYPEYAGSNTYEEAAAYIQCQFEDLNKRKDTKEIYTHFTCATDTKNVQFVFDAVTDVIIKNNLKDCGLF
In short: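 Fluorescence polarization assay: 50 nM Gαi1 with 10 nM FITC-labeled RGS12 GoLoco peptide in 10 mM Tris pH 7.5, 150 mM NaCl, 0.1 mM GDP, 0.05% NP40, 10 min at room temperature with compound.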

[8] = target: Muscarinic acetylcholine receptor M1 (Rattus norvegicus) (UniProt P08482); assay: qHTS Assay for Antagonists of Acetylcholine Muscarinic M1 Receptor: Measurement of IP-One Response (AID 944); also: nearly all actives have a fitted effect of over 75% in size
In short: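 M1-CHO (rat), 2000 cells/well, overnight recovery; cpd 10 min; carbachol EC80 (200 nM), 30 min, HEPES buffer + 50 mM LiCl pH 7.4; IP-One HTRF, Ex 337, Em 620/665 nm.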

[9] = target: Pyruvate kinase (Leishmania mexicana) (UniProt Q27686); assay: qHTS Validation Assay for Inhibitors of Leishmania Mexicana Pyruvate Kinase (AID 945);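 also: 0% = DMSO only neutral control wells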
Chain of Pyruvate kinase (Leishmania mexicana) (Q27686 2-499 E452W): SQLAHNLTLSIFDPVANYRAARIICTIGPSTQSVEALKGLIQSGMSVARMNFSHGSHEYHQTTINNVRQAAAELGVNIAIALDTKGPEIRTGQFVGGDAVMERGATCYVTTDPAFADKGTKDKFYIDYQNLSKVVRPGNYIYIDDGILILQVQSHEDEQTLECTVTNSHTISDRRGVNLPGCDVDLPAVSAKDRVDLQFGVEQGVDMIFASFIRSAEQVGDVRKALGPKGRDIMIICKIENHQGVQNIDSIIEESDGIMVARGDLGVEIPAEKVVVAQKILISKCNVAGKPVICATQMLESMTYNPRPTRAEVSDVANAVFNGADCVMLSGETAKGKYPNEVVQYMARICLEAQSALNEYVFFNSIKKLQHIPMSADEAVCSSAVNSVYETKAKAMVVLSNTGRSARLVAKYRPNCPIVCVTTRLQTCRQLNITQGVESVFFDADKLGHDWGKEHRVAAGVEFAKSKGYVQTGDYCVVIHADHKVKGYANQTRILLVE
In short: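 Substrate mix (0.5 mM PEP, 0.1 mM ADP, 7 mM MgCl2, 50 mM KCl, pH 7.2 imidazole) received compound by pin tool, then 0.2 nM LmPYK E451W. After 1 h at room temperature, PKLight was added and luminescence measured.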

[10] = target: Pyruvate kinase PKM (Homo sapiens) (UniProt P14618); assay: qHTS Assay for Activators of Human Muscle Pyruvate Kinase (AID 954; active = well fitted curve in the direction sought with a large enough effect, not every such curve was filed as active;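 also: 0% = uninhibited enzyme and -100% = no enzyme or full thiadiazolimine inhibition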)
Chain of Pyruvate kinase PKM (Homo sapiens) (P14618 whole entry, looked up): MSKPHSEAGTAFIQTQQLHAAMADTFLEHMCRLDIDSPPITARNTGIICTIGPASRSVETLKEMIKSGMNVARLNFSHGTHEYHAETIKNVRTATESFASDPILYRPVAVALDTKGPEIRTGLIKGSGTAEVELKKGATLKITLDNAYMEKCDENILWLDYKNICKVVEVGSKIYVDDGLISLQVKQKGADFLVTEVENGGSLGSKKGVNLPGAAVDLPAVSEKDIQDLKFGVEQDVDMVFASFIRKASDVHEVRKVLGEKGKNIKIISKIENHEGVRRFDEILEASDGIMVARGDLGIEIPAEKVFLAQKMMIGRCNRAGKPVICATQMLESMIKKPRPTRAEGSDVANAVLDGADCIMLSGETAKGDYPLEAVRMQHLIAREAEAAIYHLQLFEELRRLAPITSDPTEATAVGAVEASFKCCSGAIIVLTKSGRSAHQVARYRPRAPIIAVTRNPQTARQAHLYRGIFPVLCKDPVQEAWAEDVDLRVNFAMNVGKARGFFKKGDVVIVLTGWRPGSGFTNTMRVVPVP
In short: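 Reaction: 0.1 nM purified PKM2 with 0.5 mM phosphoenolpyruvate and 0.1 mM ADP, room temperature, 1 h. Readout: luciferase-based ATP luminescence after stop reagent. Activators judged against a 0.3 nM enzyme column.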

[11] = target: Alpha-galactosidase A (Homo sapiens) (UniProt P06280); assay: Counterscreen for Glucocerebrosidase Inhibitors: qHTS Assay for Human alpha-Galactosidase at pH 4.5 (AID 992); also: 0% is about no effect
In short: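 Concentration-response curves (0.7 nM to 77 uM final) were modeled with the Hill equation to give AC50. Reactions: 2 nM enzyme, 80 uM fluorogenic alpha-galactoside, pH 4.5 citric acid buffer, 20 min, room temperature.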

[12] = target: alpha-glucosidase (Oryza sativa, rice) (UniProt Q653V4); assay: Counterscreen for Glucocerebrosidase Inhibitors: qHTS Assay for Rice alpha-Glucosidase at pH 5.0 (AID 997);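 also: 0% = full activity with enzyme and -100% = basal without enzyme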
In short: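 Rice alpha-glucosidase (4 nM final) with 400 uM 4-methylumbelliferyl-alpha-D-glucopyranoside in citrate buffer pH 5.0, 20 min at room temperature, stopped at pH 10; fluorescence 365/440 nm, compounds 0.7 nM–77 uM, AC50 from Hill fits.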

[13] = Cytometric Cell-Based qHTS for Inhibitors of the mTORC1 Signaling Pathway in MEF (Tsc2-/-, p53-/-) Cells (AID 2660);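 also: Tsc2 and p53 null MEFs carrying empty vector with compound for 24 h; percent of cells above a phospho-rpS6 to PI ratio cutoff in each well; plate controls were DMSO for no effect and rapamycin for full effect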
In short: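 Cells are plated, treated with compound for 24 hrs at 37 degree Celsius, then fixed, blocked and immunostained for phospho-rpS6 Ser235/236. Propidium iodide counterstain follows. Per-well % positive cells is derived from the PI-normalized phospho-S6 signal.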

[14] = High Content Imaging Cell-Based qHTS for Inhibitors of the mTORC1 Signaling Pathway in MEF (Tsc2-/-, p53-/-) Cells (AID 2666); settings: at 38.3 µM (top of the series);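 also: percent of cells scored positive for phospho-rpS6 Ser235/236 immunostaining by imaging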
In short: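 Cells were plated, dosed with compound after 24 hrs, and incubated another 24 hrs at 37 degree Celsius. Fixed cells were immunostained for phospho-rpS6 Ser235/236 and counterstained, and the normalized signal was scored as % active cells against rapamycin and DMSO controls.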

[15] = High Content Imaging Cell-Based qHTS for Inhibitors of the mTORC1 Signaling Pathway in MEF Cells (AID 2667);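 also: Tsc2-/- p53-/- MEFs stably re-expressing wild-type Tsc2 exposed 24 h; plate controls were DMSO wells for no effect and rapamycin control wells for full effect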
In short: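 Immunofluorescence for rpS6 phosphorylation in MEFs of Tsc2-/-, p53-/- background rescued with WT Tsc2. Compound exposure lasted 24 hrs. Inhibition was scored against rapamycin-treated control wells.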

[16] = Cytometry Cell-Based qHTS for Inhibitors of the mTORC1 Signaling Pathway in MEF cells (AID 2668);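 also: Tsc2-/- p53-/- mouse embryonic fibroblasts stably re-expressing wild-type Tsc2; percent cells positive for phospho-rpS6 Ser235/236 relative to propidium iodide stain; plate controls were DMSO wells for no effect and 7.5 nM rapamycin control wells for full effect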
In short: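 In MEFs grown in DMEM + 10% FBS, a 24 hrs compound exposure preceded imaging of phospho-rpS6 Ser235/236 by laser-scanning cytometry.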

[17] = target: Ubiquitin carboxyl-terminal hydrolase 2 (Homo sapiens) (UniProt O75604); assay: qHTS Validation Assay for Inhibitors of Ubiquitin-specific Protease USP2a Using CHOP2 as the Reporter (AID 463106);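 also: plate controls were DMSO for no effect and full inhibition by NEM for full effect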
In short: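 10nM USP2 core + cpd, 30min RT; add 25nM Ub-CHOP2/25nM substrate; 60min RT; FI 485/531nm. Buffer Tris pH 8.0, CaCl2, BME, CHAPS. Norm. to NEM = 100% inhibition; time-zero read flags fluorescent artifacts.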

[18] = target: Tumor susceptibility gene 101 protein (Homo sapiens) (UniProt Q99816); assay: qHTS Validation Assay for Iinhibitors of HIV-1 Budding by Blocking the Interaction of PTAP/TSG101 (AID 485342; calls by dose curve; also: 0% is about no effect)
Chain of Tumor susceptibility gene 101 protein (Homo sapiens) (Q99816 whole entry, looked up, the tested form may be a part): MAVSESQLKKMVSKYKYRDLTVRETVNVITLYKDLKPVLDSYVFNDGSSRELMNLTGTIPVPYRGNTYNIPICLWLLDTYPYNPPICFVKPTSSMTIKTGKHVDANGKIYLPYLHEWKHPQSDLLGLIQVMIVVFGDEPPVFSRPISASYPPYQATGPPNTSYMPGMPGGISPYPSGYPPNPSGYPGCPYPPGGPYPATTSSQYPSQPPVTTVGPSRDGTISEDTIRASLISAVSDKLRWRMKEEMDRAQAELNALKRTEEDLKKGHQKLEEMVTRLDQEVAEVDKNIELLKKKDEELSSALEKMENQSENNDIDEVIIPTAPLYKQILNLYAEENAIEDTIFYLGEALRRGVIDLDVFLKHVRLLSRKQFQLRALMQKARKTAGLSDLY
In short: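 Compound wells held the Tsg101 binding domain (10 uM) and a FITC-conjugated PTAP peptide (50 nM) in buffer at pH 7.5 containing 0.15 M NaCl and 0.01% Tween 20; polarization was recorded after 20 min, r.t.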

[19] = qHTS Validation Assay to Find Inhibitors of Chronic Active B-Cell Receptor Signaling (AID 485345; active = well fitted curve in the direction sought with a large enough effect in the main read-out, with a control signal flat, not every such curve was filed as active;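 also: 0% = untreated basal cells and 100% = 10 µM MG-132 proteasome inhibitor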)
In short: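 Read-out: ratio of filter-corrected green (IkappaBalpha fusion) to red (native) luciferase signal in doxycycline-induced TMD8 cells after 4 h at 37C. Titration spanned 46 uM–3 nM; Data were normalised to basal cells and 10 uM MG-132 wells.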

[20] = target: Beta-2 adrenergic receptor (Homo sapiens) (UniProt P07550); assay: qHTS validation assay of beta-arrestin-biased ligands of beta2-adrenergic receptor (AID 485366); also: 0% is about no effect
Chain of Beta-2 adrenergic receptor (Homo sapiens) (P07550 whole entry, looked up): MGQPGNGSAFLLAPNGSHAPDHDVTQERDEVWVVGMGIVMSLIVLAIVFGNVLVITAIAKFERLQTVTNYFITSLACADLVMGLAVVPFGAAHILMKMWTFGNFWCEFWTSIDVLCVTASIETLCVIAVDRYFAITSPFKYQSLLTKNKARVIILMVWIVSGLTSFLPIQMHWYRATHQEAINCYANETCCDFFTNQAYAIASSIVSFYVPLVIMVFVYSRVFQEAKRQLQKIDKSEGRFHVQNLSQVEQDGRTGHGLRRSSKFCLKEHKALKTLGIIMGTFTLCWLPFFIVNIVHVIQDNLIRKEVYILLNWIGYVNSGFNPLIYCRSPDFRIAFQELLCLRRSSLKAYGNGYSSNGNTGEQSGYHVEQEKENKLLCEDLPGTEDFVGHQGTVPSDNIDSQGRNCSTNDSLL
In short: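 Values derive from curve-fitted %Activity of a luminescent beta-arrestin recruitment reporter; compounds tested up to 46 microM on Tango cells for 18 hr at 37 degrees C, 5% CO2.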

[21] = target: Thioredoxin reductase 1, cytoplasmic (Rattus norvegicus) (UniProt O89049); assay: qHTS Assay for Substrates of Mammalian Selenoprotein Thioredoxin Reductase 1 (TrxR1) (AID 488772);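 also: NADPH fluorescence in the first read after selenite addition and not the 8 min delta; 0% is about no effect; a drop in NADPH fluorescence below the no-compound background marks a TrxR1 substrate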
Chain of Thioredoxin reductase 1, cytoplasmic (Rattus norvegicus) (O89049 whole entry, looked up): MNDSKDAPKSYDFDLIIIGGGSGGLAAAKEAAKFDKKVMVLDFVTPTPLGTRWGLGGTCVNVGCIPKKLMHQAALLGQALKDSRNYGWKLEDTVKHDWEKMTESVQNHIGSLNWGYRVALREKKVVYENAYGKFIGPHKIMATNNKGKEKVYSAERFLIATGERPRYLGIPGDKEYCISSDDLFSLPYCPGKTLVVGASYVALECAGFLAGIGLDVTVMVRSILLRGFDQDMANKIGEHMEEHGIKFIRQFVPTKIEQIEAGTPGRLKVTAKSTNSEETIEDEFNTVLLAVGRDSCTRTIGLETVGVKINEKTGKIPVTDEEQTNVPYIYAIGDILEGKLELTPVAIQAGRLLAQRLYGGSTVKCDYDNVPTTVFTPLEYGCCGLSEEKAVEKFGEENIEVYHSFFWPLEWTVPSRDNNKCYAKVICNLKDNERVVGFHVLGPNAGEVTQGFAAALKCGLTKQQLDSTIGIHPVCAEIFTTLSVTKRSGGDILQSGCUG
In short: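 Quantitative HTS in Tris-HCl buffer at pH 7.5 with EDTA and Tween-20, using rat TrxR1, 400 uM NADPH and 400 uM selenite (final). A fall in initial NADPH fluorescence relative to background marked substrate behaviour.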

[22] = target: Chromobox protein homolog 1 (Homo sapiens) (UniProt P83916); assay: qHTS Validation Assay for Inhibitors of HP1-beta Chromodomain Interactions with Methylated Histone Tails (AID 488953);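 also: loss of AlphaScreen luminescence from HP1-beta binding biotinylated H3K9me3 peptide; % is scaled to controls: 0 for no effect and ±100 for the full control effect; nearly all actives have a fitted effect of over 50% in size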
Chain of Chromobox protein homolog 1 (Homo sapiens) (P83916 whole entry, looked up): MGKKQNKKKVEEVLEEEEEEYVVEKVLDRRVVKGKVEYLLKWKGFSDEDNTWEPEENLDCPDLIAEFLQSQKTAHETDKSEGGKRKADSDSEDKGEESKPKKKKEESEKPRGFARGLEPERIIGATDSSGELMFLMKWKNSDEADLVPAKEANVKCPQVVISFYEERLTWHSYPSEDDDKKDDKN
In short: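 50 nM HP1-beta + 50 nM biotin-H3(1-18)K9me3, PBS pH 7.4, 0.01% Tween-20, 30 min RT; compound added, 30 min RT; AlphaScreen beads 10 ug/mL final, 30 min dark; luminescence read.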

[23] = target: Methanococcus maripaludis chaperonin (MmCpn) (UniProt Q6LX38); assay: High-Throughput Screening for Modulators of Cytosolic Chaperonin Activity: MmCpn Primary Screen (AID 488978); also: 0% is about no effect
In short: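 HTRF readout (320 nm excitation, 590/665 nm emission) of ADP generated by 50 nM MmCpn hydrolysing 30 uM ATP during 10 min at 37C; compound preincubated 5 min RT.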

[24] = target: D(1A) dopamine receptor (Homo sapiens) (UniProt P21728); assay: HTS Assay for Allosteric Agonists of the Human D1 Dopamine Receptor: Primary Screen for Agonists (AID 488981); also: 0% is about no effect
Chain of D(1A) dopamine receptor (Homo sapiens) (P21728 whole entry, looked up): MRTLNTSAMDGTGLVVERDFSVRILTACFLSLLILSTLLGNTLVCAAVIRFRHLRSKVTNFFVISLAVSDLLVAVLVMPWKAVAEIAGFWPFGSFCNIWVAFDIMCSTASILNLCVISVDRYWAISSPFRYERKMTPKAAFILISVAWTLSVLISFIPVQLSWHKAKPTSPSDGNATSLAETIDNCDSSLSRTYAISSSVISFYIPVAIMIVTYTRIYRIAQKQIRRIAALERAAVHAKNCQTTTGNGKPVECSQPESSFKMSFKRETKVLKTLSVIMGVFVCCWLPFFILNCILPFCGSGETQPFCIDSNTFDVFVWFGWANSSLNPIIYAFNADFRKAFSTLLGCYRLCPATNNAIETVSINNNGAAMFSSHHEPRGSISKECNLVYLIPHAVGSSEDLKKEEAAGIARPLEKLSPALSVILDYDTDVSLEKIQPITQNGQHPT
In short: (§1)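 Calcium flux in an inducible, force-coupled HEK293 Trex D1 line (overnight at 30 C): agonist mode is the 180 s kinetic read after compound; potentiator mode is the following 180 s read after dopamine at EC20.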

[25] = target: D(1A) dopamine receptor (Homo sapiens) (UniProt P21728); assay: HTS Assay for Allosteric Agonists of the Human D1 Dopamine Receptor: Primary Screen for Potentiators (AID 488982); also: 0% is about no effect
In short: as §1

[26] = target: D(1A) dopamine receptor (Homo sapiens) (UniProt P21728); assay: HTS Assay for Allosteric Agonists of the Human D1 Dopamine Receptor: Primary Screen for Antagonists (AID 488983);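 also: calcium flux response to an EC80 dopamine challenge measured with no-wash dye; % is scaled to controls: 0 for no effect and ±100 for the full control effect; nearly all actives have a fitted effect of over 65% in size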
In short: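 Cells are induced with tetracycline and incubated overnight at 30 C, then loaded with calcium dye for 30 to 90 minutes at room temperature. Compound addition is followed by a 180 s read, then an EC80 dopamine addition and another 180 s read.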

[27] = Validation screen for small molecules that induce genotoxicity in human embryonic kidney (HEK293T) cells expressing luciferase-tagged ELG1 (AID 493106); also: 0% is about no effect
In short: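 Luminescence from an ELG1-luciferase fusion serves as the read-out, rising when genetic stress elevates ELG1 protein. HEK293T reporter cells (2,000 per well) received 23 nL compound, incubated 16 hr at 37 °C, then ONE-Glo for 30 min at room temperature.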

[28] = target: ATPase family AAA domain-containing protein 5 (Homo sapiens) (UniProt Q96QE3); assay: Validation screen for small molecules that inhibit ELG1-dependent DNA repair in human embryonic kidney (HEK293T) cells expressing luciferase-tagged ELG1 (AID 493107);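 also: cells co-treated with the DNA-damaging agent 5-fluorouridine alongside compound; % is scaled to controls: 0 for no effect and ±100 for the full control effect; inhibitors lower the ELG1-luciferase luminescence signal; nearly all actives have a fitted effect of over 70% in size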
In short: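 Luminescence from ONE-Glo, developed 30 min at room temperature, served as read-out of ELG1-luciferase levels. Beforehand, reporter HEK293T cells received 5-fluorouridine plus test compound for 16 hr at 37 °C.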

[29] = Nrf2 qHTS screen for inhibitors: Validation (AID 493153; active = well fitted inhibition curve with a large enough effect in the main read-out, with a control signal flat, not every such curve was filed as active;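 as to activity change, negative = inhibition: A549 cells with ARE-driven firefly luciferase reporter reporting Nrf2 activity; % of control where 0% means no effect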); settings: viability change: measured here: cytotoxicity max response
In short: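 Luminescence from an ARE-firefly luciferase reporter in A549 cells gives Nrf2 inhibition; an earlier CellTiter-Fluor fluorescent read flags cytotoxicity. Cells in 5% FBS OPTI-MEM received compound dilution series for 18-24 h at 37°C.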

[30] = qHTS for Inhibitors of Cell Surface uPA Generation: Validation Assay (AID 493164); also: 0% is about no effect
In short: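 RAW 264.7 cells (4000/well) were plated overnight, then exposed for 18 h at 37 C, 5% CO2 to compounds in a 7-point 1:5 titration (2.45 nM–38.3 uM final). Intracellular ATP was read by ATP-Lite luminescence.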

CC[N+](CC)(CC)CC
-5.41%: viability change [29]
inactive: activity change, negative = inhibition [1] -0.239% | Potency [2] | activity change, negative = inhibition [3] -10.5% | Potency [4] > 46 µM | Potency [5] | Potency [6] | outcome [7] | Potency [8] | Potency [9] | outcome [10] | outcome [11] | outcome [12] | outcome [13] | outcome [14] | Potency [15] | Potency [16] | Potency [17] | outcome [18] | outcome [19] | outcome [20] | outcome [21] | Potency [22] | outcome [23] | outcome [24] | outcome [25] | outcome [26] | Potency [27] | Potency [28] | outcome [29] | outcome [30]
